Assay results from PubChem BioAssay AID1159580 (chemical genetic matrix, 2015).
Values joined by “and” are separate entries in the source; they are usually repeats but may differ in a detail not shown here. Equal entries are not always repeated. Screen size: about 5,500 compounds; about 2,000 (36%) were called active. Not shown: some 18% with an inconclusive outcome. No stated cut-off is given here; in the data, active means normalized growth mostly below about 0.91 (no sharp cut-off); inconclusive means no clear call, values can overlap the other calls; inactive means mostly above about 0.92. The list shows a part of the results.

Assay: chemical genetic growth profiling, strain panel (AID 1159580);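 further: tested at 20 µM; growth read once vehicle control cultures reached saturation at 30 °C; 1 = growth at the plate median or of vehicle wells; lower values mean less growth of the strain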
Details: S. cerevisiae deletion strains, growth OD

Measured: normalized growth

CC[C@@]1(C2O[C@@H](C3O[C@@](O)(CC)[C@H](C)C[C@@H]3C)C[C@@H]2C)CC[C@H]([C@]2(C)CCC3(C[C@H](O)[C@@H](C)[C@@H]([C@H](C)[C@@H](OC)[C@H](C)C(=O)O)O3)O2)O1 (stereo not given in full)
inactive: locus YAL013W, strain DEP1, active compounds read low 0.998 | locus YAL021C, strain ccr4, active compounds read low 0.924 | locus YAL030W, strain snc1, active compounds read low 1.03 | locus YBL061C, strain skt5, active compounds read low 1.04 | locus YBR009C, strain hhf1, active compounds read low 1.02 | locus YBR021W, strain FUR4, active compounds read low 1.05 | locus YBR023C, strain chs3, active compounds read low 1.03 | locus YBR171W, strain sec66, active compounds read low 0.974 | locus YBR229C, strain ROT2, active compounds read low 1.03 | locus YBR231C, strain swc5, active compounds read low 1.06 | locus YBR279W, strain paf1, active compounds read low 1.03 | locus YCL011C, strain gbp2, active compounds read low 0.991 | locus YCL016C, strain dcc1, active compounds read low 1.02 | locus YCL029C, strain bik1, active compounds read low 0.982 | locus YCL069W, strain vba3, active compounds read low 0.998 | locus YCR088W, strain abp1, active compounds read low 0.966 | locus YDL005C, strain med2, active compounds read low 1.06 | locus YDL035C, strain GPR1, active compounds read low 1.04 | locus YDL040C, strain nat1, active compounds read low 1.03 | locus YDL074C, strain BRE1, active compounds read low 0.994 | locus YDL101C, strain DUN1, active compounds read low 0.99 | locus YDL134C, strain PPH21, active compounds read low 1.05 | locus YDL185W, strain tfp1, active compounds read low 0.96 | locus YDL192W, strain arf1, active compounds read low 0.999 | locus YDR001C, strain nth1, active compounds read low 0.972 | locus YDR069C, strain doa4, active compounds read low 1.03 | locus YDR101C, strain arx1, active compounds read low 1.01 | locus YDR159W, strain sac3, active compounds read low 1.02 | locus YDR162C, strain NBP2, active compounds read low 1.01 | locus YDR195W, strain ref2 1.04 | locus YDR297W, strain sur2, active compounds read low 1.04 | locus YDR318W, strain mcm21, active compounds read low 0.98 | locus YDR334W, strain swr1, active compounds read low 0.987 | locus YDR335W, strain msn5, active compounds read low 1.02 | locus YDR388W, active compounds read low 1.01 | locus YDR392W, strain spt3, active compounds read low 1.08 | locus YDR502C, strain sam2, active compounds read low 0.983 | locus YEL003W, strain gim4, active compounds read low 1 | locus YEL037C, strain rad23, active compounds read low 1.01 | locus YEL061C, strain CIN8 (second series), active compounds read low 1.01 | locus YEL061C, strain CIN8, active compounds read low 0.99 | locus YER015W, strain faa2, active compounds read low 1.01 | locus YER016W, strain bim1, active compounds read low 1.01 | locus YER110C, active compounds read low 1.01 | locus YER111C, strain swi4, active compounds read low 1.04 | locus YER155C, strain BEM2 (second series), active compounds read low 1.08 | locus YER155C, strain BEM2, active compounds read low 0.999 | locus YER167W, strain BCK2, active compounds read low 0.992 | locus YFR010W, strain ubp6, active compounds read low 1.02 | locus YGL078C, strain dbp3, active compounds read low 0.994 | locus YGL086W, strain mad1, active compounds read low 1 | locus YGL167C, strain pmr1, active compounds read low 1.05 | locus YGL173C, strain kem1, active compounds read low 1.04 | locus YGL227W, strain vid30, active compounds read low 1 | locus YGL240W, strain doc1, active compounds read low 1.04 | locus YGL248W, strain PDE1, active compounds read low 0.991 | locus YGL253W, strain hxk2, active compounds read low 0.983 | locus YGR078C, strain PAC10, active compounds read low 0.994 | locus YGR135W, strain pre9, active compounds read low 0.971 | locus YGR252W, strain gcn5, active compounds read low 0.976 | locus YHR013C, strain ard1, active compounds read low 1.03 | locus YHR027C, strain rpn1, active compounds read low 1.05 | locus YHR030C, strain SLT2, active compounds read low 1.01 and 0.966 | locus YHR079C, strain IRE1 (second series), active compounds read low 0.991 | locus YHR079C, strain IRE1, active compounds read low 0.956 | locus YHR094C, strain hxt1, active compounds read low 1.02 | locus YHR129C, strain ARP1, active compounds read low 1 | locus YHR142W, strain chs7, active compounds read low 0.966 | locus YHR200W, strain rpn10, active compounds read low 0.986 | locus YIL066C, strain RNR3, active compounds read low 1 | locus YIL073C, strain SPO22, active compounds read low 0.915 | locus YIL125W, strain kgd1, active compounds read low 0.993 | locus YIR030C, strain dcg1, active compounds read low 1 | locus YJL092W, strain hpr5, active compounds read low 0.973 | locus YJL095W, strain BCK1 (second series), active compounds read low 1.04 | locus YJL095W, strain BCK1, active compounds read low 0.972 and 0.975 | locus YJL115W, strain asf1, active compounds read low 1.02 | locus YJL134W, strain LCB3, active compounds read low 1.01 | locus YJL154C, strain vps35, active compounds read low 0.963 | locus YJL164C, strain tpk1, active compounds read low 0.993 | locus YJL166W, strain qcr8, active compounds read low 1.04 | locus YJL168C, strain set2, active compounds read low 1.03 | locus YJL187C, strain SWE1 (second series), active compounds read low 0.98 | locus YJR043C, strain POL32, active compounds read low 1.05 | locus YJR066W, strain TOR1, active compounds read low 0.941 | locus YKL009W, strain mrt4, active compounds read low 1 | locus YKL068W, active compounds read low 0.998 | locus YKL085W, strain MDH1 (second series), active compounds read low 0.942 | locus YKL085W, strain MDH1, active compounds read low 0.942 | locus YKL160W, strain elf1, active compounds read low 1.01 | locus YKL190W, strain CNB1, active compounds read low 0.981 | locus YKR001C, strain vps1, active compounds read low 1.03 | locus YKR026C, strain gcn3, active compounds read low 0.979 | locus YKR091W, strain srl3, active compounds read low 0.999 | locus YLL001W, strain dnm1, active compounds read low 1.02 | locus YLL026W, active compounds read low 1 | locus YLL041C, strain sdh2, active compounds read low 1.01 | locus YLR027C, strain aat2, active compounds read low 0.995 | locus YLR039C, strain RIC1, active compounds read low 1.32 | locus YLR058C, strain SHM2, active compounds read low 0.989 | locus YLR102C, strain apc9, active compounds read low 1.02 | locus YLR113W, strain HOG1, active compounds read low 0.947 | locus YLR221C, strain rsa3, active compounds read low 0.988 | locus YLR258W, strain gsy2, active compounds read low 1.03 | locus YLR262C, strain YPT6, active compounds read low 1.07 | locus YLR268W, strain sec22, active compounds read low 0.987 | locus YLR320W, strain mms22, active compounds read low 1.02 | locus YLR330W, strain CHS5, active compounds read low 0.994 | locus YLR342W, strain FKS1 (second series), active compounds read low 1.05 | locus YLR342W, strain FKS1, active compounds read low 1.01 | locus YLR357W, strain rsc2, active compounds read low 1.01 | locus YLR370C, strain arc18, active compounds read low 0.979 | locus YLR371W, strain rom2, active compounds read low 1.01 | locus YLR384C, strain iki3, active compounds read low 1.05 | locus YLR418C, strain cdc73, active compounds read low 0.993 | locus YML016C, strain PPZ1, active compounds read low 0.996 | locus YML032C, strain rad52, active compounds read low 1.01 | locus YML120C, strain ndi1, active compounds read low 1.01 | locus YML124C, strain tub3, active compounds read low 1.01 | locus YMR058W, strain fet3, active compounds read low 1.01 | locus YMR078C, strain ctf18, active compounds read low 1.02 | locus YMR125W, strain sto1, active compounds read low 0.982 | locus YMR129W, active compounds read low 0.999 | locus YMR205C, strain PFK2, active compounds read low 1.01 | locus YMR223W, strain ubp8, active compounds read low 0.983 | locus YMR263W, strain SAP30, active compounds read low 0.967 | locus YMR307W, strain GAS1, active compounds read low 1.23 | locus YNL067W, strain RPL9B, active compounds read low 0.959 | locus YNL071W, strain lat1, active compounds read low 1.01 | locus YNL128W, strain TEP1, active compounds read low 0.956 | locus YNL153C, strain GIM3, active compounds read low 0.997 | locus YNL183C, strain NPR1, active compounds read low 0.941 | locus YNL209W, strain ssb2, active compounds read low 1.05 | locus YNL233W, strain BNI4, active compounds read low 1 | locus YNL248C, strain rpa49, active compounds read low 1.03 | locus YNL250W, strain rad50, active compounds read low 0.998 | locus YNL271C, strain bni1, active compounds read low 1.01 | locus YNL298W, strain CLA4, active compounds read low 0.993 | locus YNL307C, strain MCK1, active compounds read low 1.05 | locus YNL322C, strain KRE1 (second series), active compounds read low 0.962 | locus YNL322C, strain KRE1, active compounds read low 0.99 | locus YNR049C, strain mso1, active compounds read low 0.985 | locus YNR052C, strain pop2, active compounds read low 0.988 | locus YOL012C, strain htz1 1.01 | locus YOL147C, strain pex11, active compounds read low 1.01 | locus YOR001W, strain rrp6, active compounds read low 1.02 | locus YOR061W, strain CKA2, active compounds read low 1 | locus YOR069W, strain VPS5, active compounds read low 1 | locus YOR070C, strain gyp1, active compounds read low 1.03 | locus YOR080W, strain dia2, active compounds read low 1.03 | locus YOR083W, strain WHI5, active compounds read low 1.01 | locus YOR136W, strain idh2, active compounds read low 0.99 | locus YOR144C, strain elg1, active compounds read low 1.01 | locus YOR184W, strain ser1, active compounds read low 0.977 | locus YOR231W, strain MKK1, active compounds read low 0.974 | locus YOR265W, strain rbl2, active compounds read low 1.04 | locus YOR290C, strain snf2, active compounds read low 0.978 | locus YOR316C, strain cot1, active compounds read low 1.01 | locus YPL051W, strain arl3, active compounds read low 1.01 | locus YPL055C, strain LGE1, active compounds read low 1.01 | locus YPL078C, strain atp4, active compounds read low 1.05 | locus YPL106C, strain sse1, active compounds read low 1.08 | locus YPL240C, strain hsp82, active compounds read low 1.04 | locus YPL241C, strain CIN2, active compounds read low 1.01 | locus YPL256C, strain CLN2, active compounds read low 0.993 | locus YPR119W, strain clb2, active compounds read low 1.02 | locus YPR141C, strain kar3, active compounds read low 0.993 | locus YPR163C, strain tif3, active compounds read low 1.05 | locus YPR167C, strain met16, active compounds read low 0.991 | strain wtn01, active compounds read low 0.99
